# This is one part of a sample in which hits are shown more often than they occur.
# mHTT CaM bind – mHTT-calmodulin interaction abrogation. inhibition, % at 15 µM. P42858. AlphaScreen His-mHTT/GST-CaM binding, luminescence. 190,000 compounds, 3.6% hits;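 note: 0% = both proteins with DMSO and 100% = one protein alone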
# Target sequence (P42858 whole entry, looked up, stated change not applied): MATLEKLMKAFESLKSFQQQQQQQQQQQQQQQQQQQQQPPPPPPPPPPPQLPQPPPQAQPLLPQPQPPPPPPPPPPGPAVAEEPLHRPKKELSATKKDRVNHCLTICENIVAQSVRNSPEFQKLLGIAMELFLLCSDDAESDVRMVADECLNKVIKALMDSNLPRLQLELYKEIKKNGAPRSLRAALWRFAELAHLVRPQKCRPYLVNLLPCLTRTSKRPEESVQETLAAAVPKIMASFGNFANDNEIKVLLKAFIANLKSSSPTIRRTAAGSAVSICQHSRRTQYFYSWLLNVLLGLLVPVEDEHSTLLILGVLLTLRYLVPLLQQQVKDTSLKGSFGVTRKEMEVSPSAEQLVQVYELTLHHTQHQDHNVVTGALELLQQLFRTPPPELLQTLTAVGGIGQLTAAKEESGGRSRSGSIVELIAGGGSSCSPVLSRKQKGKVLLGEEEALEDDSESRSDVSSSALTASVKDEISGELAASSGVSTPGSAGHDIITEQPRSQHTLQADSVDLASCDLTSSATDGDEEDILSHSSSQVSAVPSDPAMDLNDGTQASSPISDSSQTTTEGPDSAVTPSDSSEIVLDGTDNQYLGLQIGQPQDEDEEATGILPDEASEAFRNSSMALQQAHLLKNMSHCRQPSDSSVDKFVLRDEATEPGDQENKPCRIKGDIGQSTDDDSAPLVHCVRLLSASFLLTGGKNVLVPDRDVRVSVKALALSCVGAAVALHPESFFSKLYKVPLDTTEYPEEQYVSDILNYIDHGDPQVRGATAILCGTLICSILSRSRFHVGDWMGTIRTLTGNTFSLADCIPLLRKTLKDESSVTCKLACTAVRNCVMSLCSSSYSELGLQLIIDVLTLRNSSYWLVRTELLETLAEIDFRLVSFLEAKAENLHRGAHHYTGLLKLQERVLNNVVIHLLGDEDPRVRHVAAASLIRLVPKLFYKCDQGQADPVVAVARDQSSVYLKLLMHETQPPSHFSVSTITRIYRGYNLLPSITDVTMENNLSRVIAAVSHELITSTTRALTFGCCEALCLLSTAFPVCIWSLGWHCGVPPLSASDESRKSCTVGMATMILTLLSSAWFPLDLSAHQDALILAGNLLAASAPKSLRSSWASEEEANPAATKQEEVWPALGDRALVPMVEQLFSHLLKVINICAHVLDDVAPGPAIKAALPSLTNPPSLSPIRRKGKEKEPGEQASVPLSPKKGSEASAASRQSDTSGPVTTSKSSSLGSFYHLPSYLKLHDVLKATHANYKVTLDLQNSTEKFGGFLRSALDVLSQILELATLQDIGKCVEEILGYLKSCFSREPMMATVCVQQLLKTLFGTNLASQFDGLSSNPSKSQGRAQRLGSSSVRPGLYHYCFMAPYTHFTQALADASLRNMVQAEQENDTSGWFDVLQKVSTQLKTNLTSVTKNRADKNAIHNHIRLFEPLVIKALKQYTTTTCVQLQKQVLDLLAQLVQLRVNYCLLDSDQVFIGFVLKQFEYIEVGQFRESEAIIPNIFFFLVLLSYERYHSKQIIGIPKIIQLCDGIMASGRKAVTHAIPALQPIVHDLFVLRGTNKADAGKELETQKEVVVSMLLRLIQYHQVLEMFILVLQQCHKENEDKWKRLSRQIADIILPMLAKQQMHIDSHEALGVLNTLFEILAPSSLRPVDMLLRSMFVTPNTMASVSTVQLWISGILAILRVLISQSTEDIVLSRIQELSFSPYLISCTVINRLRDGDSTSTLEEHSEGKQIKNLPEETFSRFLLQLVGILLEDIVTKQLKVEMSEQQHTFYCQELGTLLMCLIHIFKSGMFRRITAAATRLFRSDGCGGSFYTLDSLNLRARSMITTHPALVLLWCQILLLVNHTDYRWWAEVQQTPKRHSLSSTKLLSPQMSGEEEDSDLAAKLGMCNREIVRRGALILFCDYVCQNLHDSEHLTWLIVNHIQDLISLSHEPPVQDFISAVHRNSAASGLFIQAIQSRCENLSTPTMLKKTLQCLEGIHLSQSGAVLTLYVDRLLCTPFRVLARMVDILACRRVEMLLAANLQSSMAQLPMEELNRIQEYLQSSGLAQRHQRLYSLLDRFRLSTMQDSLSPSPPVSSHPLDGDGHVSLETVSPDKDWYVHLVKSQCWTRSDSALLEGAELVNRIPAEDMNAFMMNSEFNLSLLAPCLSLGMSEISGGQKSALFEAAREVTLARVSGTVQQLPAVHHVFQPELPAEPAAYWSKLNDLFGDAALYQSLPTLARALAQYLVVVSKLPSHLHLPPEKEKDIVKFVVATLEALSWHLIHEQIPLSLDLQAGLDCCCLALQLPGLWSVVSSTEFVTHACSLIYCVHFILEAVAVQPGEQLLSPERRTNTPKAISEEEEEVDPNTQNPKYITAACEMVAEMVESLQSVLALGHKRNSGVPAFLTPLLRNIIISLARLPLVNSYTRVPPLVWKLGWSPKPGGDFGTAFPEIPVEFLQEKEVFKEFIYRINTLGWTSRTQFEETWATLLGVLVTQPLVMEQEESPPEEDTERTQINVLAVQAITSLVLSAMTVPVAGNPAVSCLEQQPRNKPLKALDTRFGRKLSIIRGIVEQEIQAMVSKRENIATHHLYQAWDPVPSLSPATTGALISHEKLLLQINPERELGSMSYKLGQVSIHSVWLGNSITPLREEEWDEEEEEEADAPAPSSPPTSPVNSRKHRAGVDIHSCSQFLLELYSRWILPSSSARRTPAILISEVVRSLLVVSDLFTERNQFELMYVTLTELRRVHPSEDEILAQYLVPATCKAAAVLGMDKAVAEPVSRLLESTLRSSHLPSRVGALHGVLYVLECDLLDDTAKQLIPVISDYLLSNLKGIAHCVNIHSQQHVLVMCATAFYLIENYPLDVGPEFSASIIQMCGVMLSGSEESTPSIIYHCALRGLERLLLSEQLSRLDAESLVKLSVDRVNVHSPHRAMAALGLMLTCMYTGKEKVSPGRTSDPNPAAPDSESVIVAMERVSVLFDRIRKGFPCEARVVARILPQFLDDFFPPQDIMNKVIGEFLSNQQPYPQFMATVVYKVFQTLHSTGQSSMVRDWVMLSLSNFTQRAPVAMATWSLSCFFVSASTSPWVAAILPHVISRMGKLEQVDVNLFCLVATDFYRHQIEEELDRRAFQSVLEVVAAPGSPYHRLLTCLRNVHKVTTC
# Pf apPOL inh – Pf-apPOL DNA polymerase inhibition | Recombinant Pf-apPOL, molecular beacon fluorescence, 1.5 h | inhibition, % at 10 µM | 210,000 compounds, 0.25% hits
# An asterisk follows results filed as active; i = inactive; . = not tested or not shown; + = active, no number. Cut-off read from the data, not from the text of the source: active = inhibition above about 50%; inactive = the rest.
SMILES,mHTT CaM bind,Pf apPOL inh
Cc1ccc(C2=N/C(=C\c3cccc(Br)c3)C(=O)O2)cc1,-1,1
Cc1cccc(C)c1NC(=O)c1ccc(Cl)cc1,-9,-8
COc1ccc(/C=C2/C(=O)ON=C2C)cc1Br,14,-12
Cc1noc(C)c1C1CCCN1Cc1ccc(OC(C)C)cc1 (stereo unspecified),-29,-3
O=C(Nn1cnnc1)c1ccco1,-10,.
Nn1c(C2CCCO2)n[nH]c1=S (stereo unspecified),1,.
Cc1ccc(CC(=O)N2CCc3c(c(C(=O)NCc4ccc(Cl)cc4)nn3C)C2)cc1,78*,-6
COc1ccc(C(CCN2CCOCC2)c2c(OC)cc(OC)c3c(-c4ccccc4)cc(=O)oc23)cc1 (stereo unspecified),66*,-8
CC(=NCCCN1CCOCC1)c1c(-c2ccccc2)[nH]n(-c2nc3ccccc3s2)c1=O,51*,-3
N#CC(=Cc1c(Cl)cccc1Cl)S(=O)(=O)c1ccc(Cl)cc1,.,-5
O=C1CC(c2ccccc2)CC2=C1C(c1cccc(F)c1)Nc1ccccc1N2 (stereo unspecified),9,-5
COc1ccc2cc(C(=O)Nc3ccccc3)c(=Nc3cccc(F)c3)oc2c1,4,1
Cc1cccc(C2CCCN2C(=O)Nc2ccccc2)c1 (stereo unspecified),-7,0
O=C(/C=C/c1ccccc1)O/N=C1\CCCc2oc3c(c21)CCCC3,i,-5
COc1ccc(/C=C2\C(=O)Nc3ccc(F)cc32)cc1,25,0
Cc1ccc2nc(/C(C#N)=C/c3cccc(Br)c3)[nH]c2c1,-21,-2
N/C(=N\OC(=O)Oc1ccccc1)c1ccncc1,i,-9
Cc1ccc([C@H]2C[C@@H](O)[C@H](n3cc(C4CC4)nn3)CN2Cc2cccs2)cc1,-4,-1
O=C(CN1C(=O)C(=O)c2ccccc21)c1ccc(Cl)cc1,0,-10
CCOC(=O)N1CCC2(CC1)N=C(c1cc(Cl)ccc1O)CC(c1ccccc1O)N2 (stereo unspecified),100*,-2
CC1=NN(c2ccccc2)C(=O)/C1=C/c1cc(Cl)c(O)c(Cl)c1,64*,-9
Cc1cc(C)nc(Nc2nc(C(=O)NCCOc3ccc(F)cc3)cs2)n1,91*,-38
CCC1=NOC(C(=O)Nc2ccccc2)C1 (stereo unspecified),14,-3
O=[N+]([O-])c1c(C(Cl)Cl)nn(-c2ccccc2)c1N1CCCC1,54*,-1
COc1ccc(OC)c(C=C2SC(=S)N(C(C(=O)O)C(C)C)C2=O)c1 (stereo unspecified),51*,-38
SMILES,mHTT CaM bind,Pf apPOL inh
COc1ccc2nc(-c3ccco3)c(-c3ccco3)nc2c1,99*,0
O=C(NC1CC1)c1ccccc1N1CCC(NC(=O)C2CCC2)CC1,1,3
Cc1cc(C)cc(NC(=O)c2csc(-c3ccc(C)n3C)n2)c1,3,-9
CSC1=NSC2=NC(=O)/C(=C\c3cccc([N+](=O)[O-])c3)C(=N)N12,-2,-7
Cc1ccc(CNC(=O)Cc2c[nH]c3ncccc23)cc1C,-11,-1
CN(C)C(C)(C)C#CC(O)(c1ccccc1)c1ccccc1,-5,-3
COc1ccc(OCC(O)CN2CCN(c3ccc(OC)cc3)CC2)cc1 (stereo unspecified),2,0
O=C(O)c1ccc2c(c1)C1C=CCC1C(c1ccc(Cl)cc1Cl)N2 (stereo unspecified),67*,-4
COc1ccc(C2C3=C(Nc4ncnn42)c2ccccc2OC3c2cccc(Cl)c2)cc1 (stereo unspecified),41,-10
CN(C)CCCNC(=O)c1cc2c(n(-c3ccc(Cl)c(Cl)c3)c1=O)CC(C)(C)CC2=O,5,4
Cc1ccc2nc(/C(C#N)=C/c3ccc(-c4ccc5c(c4)C(=O)NC5=O)o3)[nH]c2c1,68*,-4
COc1ccc(/C=C2\N=C(c3ccc([N+](=O)[O-])cc3)OC2=O)cc1,2,0
CCOC(=O)C(=Cc1ccc(NC(C)=O)cc1)C(=O)OCC,.,5
Cc1nc2c(c(=O)n1CC(=O)NCc1ccc(F)cc1)CCN(Cc1ccccc1)C2,-4,6
c1csc(C2=NN3C(C2)c2ccccc2OC3c2ccc3c(c2)OCO3)c1 (stereo unspecified),14,1
Oc1c(C(Nc2ccccn2)c2ccc(Br)cc2)ccc2cccnc12 (stereo unspecified),94*,0
CSc1ccc(N2CC(c3nnc(NC(=O)c4cccc(C)c4)o3)CC2=O)cc1 (stereo unspecified),3,-4
Cc1nn(S(=O)(=O)c2cccs2)c(C)c1Sc1ccc(Cl)cc1,-13,0
Cc1ccc(N2CCN(C(=O)NC(C)C)C(C)C2=O)cc1 (stereo unspecified),-6,-5
Cc1noc(COC2CCCN(S(=O)(=O)c3cccnc3)C2)n1 (stereo unspecified),-13,-6
Cn1nccc1C(=O)Nc1nc2c(Cl)cccc2s1,-6,-2
COc1cccc(CNc2ccc3cn[nH]c3c2)c1OC,54*,10
CCN1c2cc(C)ccc2-n2cccc2C12CCN(C(=O)Nc1cccc(OC)c1)CC2,56*,4
COc1ccc(-c2nc(NCc3ccccc3)c3ccccc3n2)cc1OC,14,-1
O=C(Nc1ccc([N+](=O)[O-])cc1)c1ccco1,-1,-2
SMILES,mHTT CaM bind,Pf apPOL inh
O=c1c(NCCN2CCCC2)nc2ccncc2n1Cc1ccccc1,3,2
CSc1ccccc1C(=O)N1CCC(n2cnc3cc(C(F)(F)F)ccc32)CC1,82*,-15
CC1CCC2C(=O)N(c3ccc(N4CC5CC(C4)c4cccc(=O)n4C5)c([N+](=O)[O-])c3)C(=O)C2C1 (stereo unspecified),17,-16
CC(=O)N1CCCN(C(=O)C(C)C)CC1,-3,1
Oc1ccc(Cl)cc1C1CC(c2ccc(Cl)cc2)=NC2(CCNCC2)N1 (stereo unspecified),66*,-6
Cc1cccc(-c2nccc(C3CCCN(C(=O)Cc4cccc(F)c4)C3)n2)c1 (stereo unspecified),46,-4
Cc1[nH]c2ccccc2c1C(Nc1cccc(C(F)(F)F)c1)c1cccnc1 (stereo unspecified),4,-7
COc1nccnc1NC1CCN(C(=O)NCc2ccco2)CC1,0,-4
CN(C)CCOC(=O)NC1CC(=O)N(c2ccc(F)cc2)C1 (stereo unspecified),-20,0
COc1ccc(OC)c(CNC(=O)CN2N=C(c3ccc(Cl)cc3)CCC2=O)c1,34,-11
COc1ccccc1N1COc2cc(C)c(Cl)c(C)c2C1,100*,-1
COc1ccc(CCNC(=O)Nc2cc(F)c(F)cc2Cl)cc1OC,0,-4
CCOc1ccc(NC(=O)C(CC)CC)cc1,-3,-1
CCOc1ccc2c(c1)OC(=Cc1ccc(OS(C)(=O)=O)c(OC)c1)C2=O,-10,-5
O=C1CCCC(O)=C1C(C#Cc1ccccc1)C1=C(O)CCCC1=O,87*,-2
O=C(Nc1nc(-c2ccccn2)cs1)c1ccccc1[N+](=O)[O-],100*,-131
[N-]=[N+]=N[C@@H](CCN1CC[C@H](NC(=O)OCc2ccccc2)CCC1=O)c1ccccc1,15,0
CC(C)CN1CCn2cc(C(=O)NCc3ccc(F)cc3F)nc2C1,11,-2
CC(=O)NC(=Cc1ccc(NC(C)=O)cc1)C(=O)O,.,-4
O=C(NCc1cc(F)cc(F)c1)C1CCN(c2cn[nH]c(=O)c2)CC1,-5,1
